Source: PubChem (several laboratories)
HSP90 refold inh: inhibitors of HSP90 luciferase refolding in rabbit reticulocyte lysate | AID 1789 | luciferase refolding luminescence, 3 h | inhibition, % at 5.6 µM | 290,000 tested, 0.91% active;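 active = inhibition above the screen-wide mean plus 3 SD, computed separately per campaign, cut at about 16% in these data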;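 also: inhibitors lower the luminescence because luciferase stays unfolded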
HSF-1 act: increases HSF-1 driven luciferase reporter signal. NIH3T3-HGL HSF-1 luciferase reporter, MG132, 8 h; 100% = twice DMSO control signal. AID 504408. activation, % at 9 µM. 300,000 tested, 1.7% active;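 active = mean replicate activation of at least 50% with a set share of replicates each reaching 50%; inconclusive = only one of those two conditions met; inactive = mean below 50% and too few replicates reaching it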
DAX1 inh: inhibits human nuclear receptor DAX1; 340,000 tested, 0.99% active; inhibition, % at 6.75 µM; AID 504766; HEK293 Gal4-DAX1 luciferase reporter, luminescence;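 active = inhibition above the mean over all tested compounds plus 3 SD, cut at about 4.2% in these data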;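 also: inhibition shows as a rise in luminescence from relieved DAX1 repression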
AHR act: human AHR activation | AID 2796 | AHR-responsive luciferase reporter cells, luminescence | activation, % at 5 µM | 320,000 tested, 2.5% active | P35869; in the data active = activation above about 47%
Target sequence (P35869 whole entry, looked up): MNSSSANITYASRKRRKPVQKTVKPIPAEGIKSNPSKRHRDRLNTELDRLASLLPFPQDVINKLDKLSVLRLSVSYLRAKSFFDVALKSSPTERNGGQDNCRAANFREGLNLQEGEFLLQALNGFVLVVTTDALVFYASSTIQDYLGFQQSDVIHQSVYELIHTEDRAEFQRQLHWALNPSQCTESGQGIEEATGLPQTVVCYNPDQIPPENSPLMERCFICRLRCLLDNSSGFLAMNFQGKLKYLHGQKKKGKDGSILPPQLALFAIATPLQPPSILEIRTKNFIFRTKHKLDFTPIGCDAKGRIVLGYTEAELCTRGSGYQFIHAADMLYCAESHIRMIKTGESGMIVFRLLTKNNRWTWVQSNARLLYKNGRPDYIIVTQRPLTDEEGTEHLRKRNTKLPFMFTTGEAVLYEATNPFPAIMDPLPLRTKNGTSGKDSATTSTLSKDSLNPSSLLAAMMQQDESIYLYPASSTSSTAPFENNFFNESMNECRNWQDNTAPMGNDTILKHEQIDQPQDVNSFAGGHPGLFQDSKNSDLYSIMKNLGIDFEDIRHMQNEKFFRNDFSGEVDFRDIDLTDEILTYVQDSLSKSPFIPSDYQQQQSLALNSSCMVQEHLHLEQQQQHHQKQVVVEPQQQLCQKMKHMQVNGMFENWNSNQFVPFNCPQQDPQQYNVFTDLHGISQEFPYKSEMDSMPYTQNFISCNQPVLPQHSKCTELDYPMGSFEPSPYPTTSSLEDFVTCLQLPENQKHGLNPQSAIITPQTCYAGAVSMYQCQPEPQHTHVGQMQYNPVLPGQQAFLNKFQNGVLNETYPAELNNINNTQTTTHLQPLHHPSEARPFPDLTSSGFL
GAA850 FXN act: increases GAA850 frataxin promoter reporter activity | HEK293 lucGAA850 FXN promoter luciferase reporter, 24 h; percent of 10 µM SAHA response | activation, % at 6 µM | 360,000 tested, 0.56% active;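 active = activation above the average of all compounds screened plus 3 SD, cutoff fixed separately per campaign, cut at about 7.5% in these data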
HSF1 inhib: HSF1 inhibition. activity change, negative = inhibition, % at 7.5 µM (by protocol). NIH3T3-HGL HSE-luciferase, MG132-induced, luminescence 8 h; hits give low values. AID 2098. 300,000 tested, 0.77% active;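 active = more than half of replicate wells show activity change below -50%, luminescence cut by over half; inconclusive = some wells, but at most half, below -50%; inactive = no replicate well below -50%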;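 also: luciferase reports HSF-1 transcriptional activity via heat shock element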
AHR act cf: human AHR activation, confirmation; shares compounds with AHR act; human cells, AHR-responsive luciferase reporter, luminescence; activation, % at 9 µM; 2,300 tested, 87% active; in the data active = activation above about 49%;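 also: HepG2 hepatoma cells carrying a DRE-driven firefly luciferase reporter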
PXR act counter: counter-screen for AHR activators: human PXR activators | activation, % at 11.6 µM | cell-based PXR reporter, luciferase luminescence | shares compounds with AHR act | AID 434939 | 2,300 tested, 88% active; in the data active = activation above about 11%;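 also: human hepatoma DPX-2 cells expressing full-length human PXR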
Large screens that a line does not name were inactive (follow-up assays come after a bar, where shown). The list is not random: actives were taken first. Their share in the collection is about 5.9%.

Cc1cc(=O)[nH]c(N/N=C/c2ccc(Br)s2)n1	AHR act 81 | AHR act cf 66
COc1cccc(-c2noc(-c3ccc(Br)o3)n2)c1	AHR act 84 (no result: HSF-1 act, HSF1 inhib) | AHR act cf 88 | PXR act counter inactive
O=C1CC(c2ccc3c(c2)OCCO3)Oc2ccccc21 (stereo not given)	none
Nc1c(C(=O)O)ccc2c1C(=O)c1ccccc1C2=O	none
O=C(NN=C1CCC(c2ccccc2)CC1)c1ccccc1-n1cccc1 (stereo not given)	AHR act 117 | AHR act cf inactive | PXR act counter inactive
COc1ccccc1C(=O)Nc1ccc2c(c1)OCO2	AHR act 146 | AHR act cf 147 | PXR act counter 53
N/C(Cc1ccccc1)=N\OC(=O)c1cccc2ccccc12	none
COc1cccc(-c2noc(-c3cccnc3)n2)c1	DAX1 inh 4.2, AHR act 85 | AHR act cf 134 | PXR act counter inactive
O=C(NNC(=O)c1sccc1-n1cccc1)c1ccccc1	AHR act 137 | AHR act cf 128 | PXR act counter 48
CC(C)Cc1cc(C(=O)N2CCC(N3CCC(C(=O)NC4CC4)CC3)CC2)n[nH]1	none
COc1ccccc1NC(=O)/C(C#N)=C/c1cccn1C	none (no result: HSP90 refold inh)
CCOc1ccccc1C(=O)NCC(=O)Nc1ccc2c(c1)OCO2	AHR act 83 (no result: HSP90 refold inh, HSF-1 act, HSF1 inhib) | AHR act cf 100 | PXR act counter 102
Nc1c(Cl)cc(-c2cn(CCC(=O)O)c(-c3ccc(Cl)nc3)n2)cc1Cl	none (no result: HSP90 refold inh, HSF-1 act, HSF1 inhib)
COc1ccc(NC(=O)COc2cc(C)cc(C)c2)cc1S(=O)(=O)N1CCCCC1	none (no result: HSP90 refold inh)
O=C(C1COc2ccccc2O1)N1CCCC1 (stereo not given)	none
CCCNc1nc(Cl)nc(Nc2ccc(Cl)cc2)n1	AHR act 127 | AHR act cf 91
COc1ccccc1NC(=O)c1nc[nH]c1C(=O)Nc1ccccc1OC	AHR act 108.5 | AHR act cf 53.3 | PXR act counter 19.0
Cc1[nH]c2ccccc2c1C(=O)COc1ccccc1	AHR act 135.0 | AHR act cf 127.9 | PXR act counter 30.0
O=C(CCN1CCc2ccccc2C1)Nc1ccc2c(c1)OCO2	AHR act 84 | AHR act cf inactive | PXR act counter 51
COc1ccc(OC)c2sc(NC(=O)CCS(=O)(=O)c3ccccc3)nc12	AHR act 115.4 | AHR act cf 62.9 | PXR act counter 24.0
COc1ccc(Cl)cc1C(=O)NNC(=O)c1[nH]c(C)c(C(C)=O)c1C	AHR act 81.1 (no result: HSP90 refold inh) | AHR act cf 96.3 | PXR act counter 49.8
FC(F)(F)c1ccc(Cl)c(NC(=S)N/N=C/c2ccccc2C(F)(F)F)c1	AHR act 104.8 | AHR act cf 55.1 | PXR act counter 74.1
O=C(O)c1cccc(NC(=O)c2ccccc2)c1	none (no result: HSP90 refold inh, HSF-1 act, AHR act, HSF1 inhib)
CCC(=O)Nc1ccc(N2CCCCC2)cc1	none
COc1ccc(CN2CC[C@H]3C=CCc4cccc(c43)C2)cc1	AHR act 82 (no result: HSP90 refold inh, HSF-1 act, HSF1 inhib) | AHR act cf inactive | PXR act counter 26
CCOC(=O)Nc1ccc2c(c1)N(C(=O)CCN1CCN(C)CC1)c1ccccc1S2	none
O=C(NC1=NCCS1)c1cc(Cl)ccc1Cl	none
C(=N\Nc1nc2ccccc2s1)/c1ccco1	HSF-1 act 65, AHR act 103 | AHR act cf 105 | PXR act counter 30
COc1ccccc1NC(=O)c1cc(C(=O)Nc2ccccc2OC)cc([N+](=O)[O-])c1	none
COc1cccc(N/C(SCc2ccccc2C)=C(/C#N)C(=O)NCc2cccs2)c1	none
O=C1C(=O)N(Cc2ccccc2)C(=O)N1CCN1C(=O)c2ccccc2C1=O	none
Nc1ccc2nc(C(F)(F)F)[nH]c2c1	none
CN(C)S(=O)(=O)c1cccc(NC(=O)CO/N=C(\N)c2ccccc2)c1	none (no result: HSP90 refold inh)
CC(/C=C/c1ccccc1F)=N\NC(=O)c1cccc(F)c1	none
COc1ccc(-c2nc3ccccc3c(=O)[nH]2)cc1	AHR act 110.1 | AHR act cf 105.9 | PXR act counter 23.0
Cc1ccnc(Nc2nc(-c3ccc(Cl)cc3)cs2)c1	AHR act 137 | AHR act cf 97 | PXR act counter 32
N#Cc1ccccc1NC(=O)C1SC(=Nc2ccccc2)C(C(=O)Nc2ccc(Cl)cc2)=C1N (stereo not given)	none
CCCCNC(=O)c1sc2ncnc(N3CCc4ccccc4C3)c2c1C	AHR act 98.6 | AHR act cf 101.7 | PXR act counter 23.5
Cn1cc(C(=O)Nc2ccc(Cl)cc2)c(C(F)(F)F)n1	AHR act 107 | AHR act cf 101 | PXR act counter 27
Cc1ccc(C(=O)C(=O)c2ccc(C)c(N)c2)cc1N	none
COc1ccccc1/C=C/C(=O)NCc1cccnc1	none
COc1ccc(Cl)cc1NC(=O)CCCn1c(=O)c2cccn2c2cccnc21	none (no result: HSP90 refold inh, HSF-1 act, AHR act, HSF1 inhib)
CNC(=O)c1c(NC(=O)c2ccc(N3C(=O)CCC3=O)cc2)sc2c1CCC(C)C2 (stereo not given)	none
Cc1cccnc1Nc1nc(-c2ccc(F)cc2)cs1	DAX1 inh 6.2, AHR act 126 | AHR act cf 131 | PXR act counter 17
CCOC(=O)c1nc2sc3c(c2c(=O)n1C(C)C(=O)OCC)CCCC3 (stereo not given)	none
Cc1ccc(C(=O)COC(=O)c2cnccn2)cc1	none
CC12CCC(C3NC(=S)NN=C31)C2(C)C (stereo not given)	none (no result: HSP90 refold inh, HSF-1 act, AHR act, HSF1 inhib)
CCCOc1ccccc1-c1nc2c([nH]1)c(=O)[nH]c(=O)n2C	AHR act 137 | AHR act cf 79 | PXR act counter 34
Cn1c(=O)[nH]c(=O)c2[nH]c(CO)nc21	none (no result: HSP90 refold inh, HSF-1 act, AHR act, HSF1 inhib)
COc1cccc(CNC(=S)Nc2ccc3c(c2)c(=O)n(C)n3Cc2ccc(F)cc2)c1	none (no result: HSP90 refold inh, HSF-1 act, DAX1 inh, AHR act, HSF1 inhib)
O=C(/C=C/c1ccc(Cl)cc1Cl)NC(=S)Nc1ccc(CN2CCOCC2)cc1	AHR act 105 | AHR act cf inactive | PXR act counter 83
O=C(NC1CCCC1)C(c1ccncc1)N(C(=O)c1csnn1)C1CCCC1 (stereo not given)	none
O=C(CSc1nccn1-c1ncc(C(F)(F)F)cc1Cl)c1ccc(Cl)cc1	HSF1 inhib inconclusive
CCc1ccccc1NC(=O)Nc1ccc2c(c1)OCO2	AHR act 87 | AHR act cf 92 | PXR act counter 86
Cc1nn(-c2ccccc2)c2sc(C(=O)NC3CC3)cc12	AHR act 84 | AHR act cf 80 | PXR act counter 39
COc1cccc(NC(=O)Nc2cc(NC(=O)Nc3cccc(OC)c3)c(C)nc2C)c1	AHR act 91 | AHR act cf 50 | PXR act counter 15
Cc1ccc(-c2c(C)sc3ncn(CC(=O)N4CCOCC4)c(=O)c23)cc1C	none
